Measurements as given in PubChem BioAssay (NCATS).
Results filed as inconclusive are left out. Activity calls are given as the source filed them. Calls come from the whole dose curve; as a rule, active = well fitted inhibition curve with a large enough effect; inconclusive = small, poorly fitted or top-dose-only effect; inactive = no such curve, though single readings can be large or run the other way. Positions of bridges follow the written chain, without caps; N, C: chain ends. Non-standard residues stand in square brackets, D forms with d. Residues, ends and D or L forms follow the SMILES beside them. ξ: configuration not given here. *: point of attachment. Octanoyl(6-Me) = CCC(C)CCCCC(=O)*; ξThr(3R) = C[C@@H](O)C(N)C(=O)O; dDab = NCC[C@@H](N)C(=O)O; Dab = NCC[C@H](N)C(=O)O
Potency is the fitted concentration of half-maximal effect.

Assay: qHTS assay for measurement of the activity of small molecule inhibitors on Zika virus induced Caspase-3 activity in human iPSC derived neural progenitor cells (hNPCs) (AID 1224857); note: nearly all actives have a fitted effect of over 65% in size; for activity change, negative = inhibition: % of control where 0% means no effect
Details: hNPCs ZIKV-induced caspase-3/7, Caspase-Glo luminescence, 6 h; series mostly up to 45.7 µM; activity change, negative = inhibition: at the top concentration
Excerpt: National Center for Advancing Translational Sciences [NCATS]
Johns Hopkins University School of Medicine
Increase in the Caspase-3 activity indicates an activation of apoptosis cell death pathway caused by Zika virus infection in certain types of neuronal cells including human neural progenitor cells (hNPCs), astrocytes, and astrocytoma cell line (SNB-19). This cell-based caspase-3 activity assay measures the increased caspase-3 activity in the human iPSC derived neural progenitor cells (hNPCs) after a 6-hour Zika virus infection with a luminescence readout. A decrease in the luminescence signal in this assay by small molecule treatment indicates an inhibitory effect of that small molecule on the Zika virus induced caspase-3 activity that may correlate with its effect on reduction of Zika virus caused cell death.
The medium for hNPCs consists of DMEM/F12, N2 supplement (ThermoFisher, Cat.# 17502048), NEAA (ThermoFisher, Cat. # 11140050), 2 ug/ml heparin, 2 uM cyclopamine, and B27 (ThermoFisher, Cat. # 17504044). A Caspase-Glo 3/7 assay kit (catalog number G8092; Promega, Madison, WI) was used to detect caspase-3 activity induced by Zika virus infection in human cells. The reagent mixture was reconstituted as described in the protocol from the manufacturer. Polystyrene tissue culture treated and PDL coated white plates were obtained from Greiner Bio-One (Monroe, NC). Cells were seeded in 384- or 1536-well assay plates and cultured at 37 C with 5% CO2 for 16 to 20 hours. The typical cell seeding density in the 1536-well plate assay is 350 cells/well in 3 ul medium for hNPCs in tissue culture treated plates. Compounds were added to cells and incubated for one hour before addition of ZIKV solution to cells (2 FFU/cell). After incubation at 37 C with 5% CO2 for 6 hours, the reagent mixture of Caspase-Glo 3/7 assay kit was added to each well, followed by incubation at room temperature for 30 minutes. The luminescence intensity of the assay plates was measured using a ViewLux plate reader (PerkinElmer). Data were normalized by using the cell-containing wells without ZIKV as a negative control (0% induction of caspase 3/7 activity) and wells containing ZIKV infected cells (Caspase-3 activity induced) as a positive control (100% induction of caspase 3 activity). The percentage inhibitions of the increased Caspase-3 activity by small molecule inhibitors were then calculated.
With COc1ccc(C=Cc2cc(OC)c(OC)c(OC)c2)cc1NC(=O)[C@H](N)CO the “activity change, negative = inhibition” value was 0.524% (inactive). With O=C(O)C[C@H](O)C[C@H](O)C=Cc1c(C2CC2)nc2ccccc2c1-c1ccc(F)cc1 the “activity change, negative = inhibition” value was -4.45% (inactive). With Cn1cc(-c2ccc3ncc(Cc4ccc5ncccc5c4)n3n2)cn1 the “activity change, negative = inhibition” value was 9.91% (inactive). With CN(C)CCN1C(=O)c2cccc3cc(N)cc(c23)C1=O the “activity change, negative = inhibition” value was -1.2% (inactive). For Cc1nc(NC(=O)N2CCC[C@@H]2C(N)=O)sc1-c1ccnc(C(C)(C)C(F)(F)F)c1, the “activity change, negative = inhibition” value was 15.5% (inactive). In the case of CC(C)C[C@H](NC(=O)CNC(=O)c1cc(Cl)ccc1Cl)B1OC(=O)CC(CC(=O)O)(C(=O)O)O1 (stereo not given in full), the “activity change, negative = inhibition” value is reported as -11.2% (inactive). With O=C1NC(O)CCN1[C@@H]1O[C@H](CO)[C@H](O)[C@H]1O (stereo not given in full) the “activity change, negative = inhibition” value was -11.4% (inactive). In the case of CC(C)n1cnc2c(NCCc3ccc(O)cc3)nc(-c3csc4ccccc34)nc21, the “activity change, negative = inhibition” value is reported as -2.38% (inactive). With CCCCOc1ccc(C(=O)Nc2ccc(F)cc2F)cc1 the “activity change, negative = inhibition” value was -5.9% (inactive). In the case of COc1ccc(S(=O)(=O)Nc2cc(-c3c(O)ccc4ccccc34)c(O)c3ccccc23)cc1, the “activity change, negative = inhibition” value is reported as -13.2% (inactive). With Cc1ccc2nc(NCCN)c3ncc(C)n3c2c1 the “activity change, negative = inhibition” value was 175% (inactive). In the case of C=C(C)[C@@H]1CC[C@]2(C(=O)O)CC[C@]3(C)[C@H](CC[C@@H]4[C@@]5(C)CC[C@H](O)C(C)(C)[C@@H]5CC[C@]43C)[C@@H]12, the “activity change, negative = inhibition” value is reported as -18% (inactive). For O=C1NC(=O)C(=Cc2ccc3nccc(-c4ccncc4)c3c2)S1, the “activity change, negative = inhibition” value was 63.2% (inactive). With Nc1nc(=O)n([C@H]2CSC(CO)O2)cc1F (stereo not given in full) the “activity change, negative = inhibition” value was -5.67% (inactive). With CC(=O)ON=C1C(c2c(O)[nH]c3cc(Br)ccc23)=Nc2ccccc21 the “activity change, negative = inhibition” value was -27.8% (inactive). In the case of O=C(O)CCCCC(CCSCc1ccccc1)SCc1ccccc1 (stereo not given), the “activity change, negative = inhibition” value is reported as 28.2% (inactive). In the case of NS(=O)(=O)OC[C@@H]1C[C@@H](n2ccc3c(N[C@H]4CCc5ccccc54)ncnc32)C[C@H]1O, the “activity change, negative = inhibition” value is reported as -11.2% (inactive). With COc1cc(OC)c(C=CS(=O)(=O)Cc2ccc(OC)c(NCC(=O)O)c2)c(OC)c1 the “activity change, negative = inhibition” value was 77.3% (inactive). In the case of O=C(Nc1cc2cc[nH]c2cn1)c1ccccc1, the Potency is reported as 4.69 µM (active). With C[C@]12C=CC(=O)N[C@@H]1CC[C@H]1[C@H]3CC[C@@H](C(=O)Nc4cc(C(F)(F)F)ccc4C(F)(F)F)[C@@]3(C)CC[C@@H]12 the “activity change, negative = inhibition” value was -4.74% (inactive). In the case of Cn1cc(CNCC2CCN(c3ncc(C(=O)NO)cn3)CC2)c2ccccc21, the “activity change, negative = inhibition” value is reported as -7.32% (inactive). In the case of Cc1cn([C@@H]2O[C@H](CO)[C@@H](O)[C@H]2F)c(=O)[nH]c1=O, the “activity change, negative = inhibition” value is reported as 42.2% (inactive). With N#CNC(=NCCCCCCOc1ccc(Cl)cc1)Nc1ccncc1 the “activity change, negative = inhibition” value was 74.7% (inactive). With Cc1ccc([N+](=O)[O-])cc1S(=O)(=O)N(C)N=Cc1cnc2ccc(Br)cn12 the “activity change, negative = inhibition” value was 74.9% (inactive). For Oc1cc2c(cc1O)C1c3ccc(O)c(O)c3OCC1(O)C2 (stereo not given), the “activity change, negative = inhibition” value was 34.1% (inactive). In the case of C[C@H]1O[C@H](O[C@H]2[C@H](O)[C@@H](O)[C@@H](O[C@H]3[C@H](O)[C@@H](O)C(O)O[C@H]3CO)O[C@H]2CO)[C@H](O)[C@@H](O)[C@H]1N[C@H]1C=C(CO)[C@@H](O)[C@H](O)[C@@H]1O (stereo not given in full), the “activity change, negative = inhibition” value is reported as -10.5% (inactive). In the case of O=C(O)[C@H](CC(=O)N1C[C@@H]2CCCC[C@H]2C1)Cc1ccccc1, the Potency is reported as 23.5 µM (active). For O=C(O)C=Cc1ccc(Cn2ccnc2)cc1, the “activity change, negative = inhibition” value was -1.47% (inactive). For O=C1c2cccc(O)c2C(=O)c2c(O)cc(CO)cc21, the “activity change, negative = inhibition” value was -7.77% (inactive). With C=CC(=O)N1CCc2ccc(-n3c(=O)ccc4cnc5ccc(-c6cnn(C)c6)cc5c43)cc21 the “activity change, negative = inhibition” value was -8.44% (inactive). For COc1cc2c(Nc3ccc(Cl)c(Cl)c3F)ncnc2cc1OCC1C[C@@H]2CN(C)C[C@H]2C1, the “activity change, negative = inhibition” value was 20.5% (inactive). In the case of COc1ccc2cc([S+]([O-])Cc3ncc(C)c(OC)c3C)nc2c1, the “activity change, negative = inhibition” value is reported as 7.79% (inactive). In the case of C[C@@H](Cc1cc2c(c(C(N)=O)c1)N(CCCO)CC2)NCCOc1ccccc1OCC(F)(F)F, the “activity change, negative = inhibition” value is reported as 11.1% (inactive). For CCc1ccc(C(=O)Nc2cc(CN3CCN(C)CC3)cc(C(F)(F)F)c2)cc1C#Cc1cnc2ccnn2c1, the “activity change, negative = inhibition” value was -3.96% (inactive). In the case of CCC(C)CCCCC(=O)N[C@@H](CCN)C(=O)NC(C(=O)N[C@H](CCN)C(=O)N[C@@H]1CCNC(=O)C([C@@H](C)O)NC(=O)[C@@H](CCN)NC(=O)[C@@H](CCN)NC(=O)[C@@H](CC(C)C)NC(=O)[C@H](Cc2ccccc2)NC(=O)[C@H](CCN)NC1=O)[C@@H](C)O (stereo partly drawn) ({Octanoyl(6-Me)}-[Dab][ξThr(3R)][dDab][dDab][Dab]F[dL][dDab][dDab][ξThr(3R)]; lactam 4-C), the “activity change, negative = inhibition” value is reported as 10.7% (inactive). With O=S(=O)(O)CCSSCCS(=O)(=O)O the Potency was 29.6 µM (active). For COc1cc(C=CC(=O)CC(=O)C=Cc2ccc(O)c(OC)c2)ccc1O, the “activity change, negative = inhibition” value was 0.0354% [at 92.8 µM] (inactive). For Oc1cc(-c2nc(-c3ccccc3)[nH]c2-c2ccncc2)ccc1Cl, the “activity change, negative = inhibition” value was 35.7% (inactive). With CN1C(C(=O)Nc2ccccn2)=C(O)c2sc(Cl)cc2S1(=O)=O the “activity change, negative = inhibition” value was 76.5% (inactive). In the case of O=c1[nH]c(=O)n([C@H]2C[C@@H](O)[C@@H](CO)O2)cc1F, the “activity change, negative = inhibition” value is reported as 2.69% (inactive).
